Screening data deposited in PubChem BioAssay by National Center for Advancing Translational Sciences (NCATS).
Most compounds without a hit are left out; they make up all but 17% or so of the library.
HT1080 IDH1KD tx: HT-1080 IDH1 knockdown cell toxicity (counter line); 360,000 compounds, 2% hits; AID 686971; Potency, µM (highest dose often 46.1 µM), hits mostly cytotoxic; HT-1080 IDH1 knockdown viability, ATP luminescence, 48 h
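% activity derives from luminescence (CellTiter-Glo), normalised to DMSO and no-cell wells. HT-1080-IDH1KD cells, 750/well, had 48 h compound exposure at 37 °C.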
TDP1 cell noCPT: qHTS for Inhibitors of human tyrosyl-DNA phosphodiesterase 1 (TDP1): qHTS in cells in absence of CPT | Potency, µM (top dose mostly 46.2 µM), usual class: inhibitors | DT40 Tdp1-/- hTDP1 cells, no CPT, ATP luminescence, 48 h | 420,000 compounds, 15% hits | AID 686978, 2013; note: nearly all actives have a fitted effect of over 55% in size
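Chicken DT40 Tdp1-/- cells stably complemented with human TDP1 were seeded at 400 cells/well with DMSO in place of 20 nM camptothecin. After compound pinning, cells grew at least 48 hr at 37 °C; viability read by CellTiter-Glo luminescence.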
TGFb SMAD3 inh: inhibitors of TGF-b signaling; 410,000 compounds, 1.2% hits; HepG2 CAGA-GFP TGF-b/SMAD3 reporter, GFP fluorescence, 18 h; TGF-beta stimulated, 500 pg/mL final; Potency, µM (top dose mostly 46.1 µM), actives largely listed as inhibitors; note: nearly all actives have a fitted effect of over 65% in size
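Inhibition of TGF-beta-driven CAGA-GFP reporter expression in HEPG2 cells is measured by cellular GFP fluorescence after 18 h stimulation with 500 pg/mL recombinant TGF-beta in 1% FBS medium at 37 degrees C.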
HT1080NT lethal: kills 2HG-producing HT-1080-NT fibrosarcoma cells; HT-1080-NT fibrosarcoma viability, CellTiter-Glo ATP luminescence, 48 h; Potency, µM (top dose mostly 46.1 µM), usual class: cytotoxic; 360,000 compounds, 1.6% hits; AID 686970;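 note: NT is the 2HG producing partner of a matched IDH1 knockdown line; nearly all actives have a fitted effect of over 55% in size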
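A 48-hour cytotoxicity screen used HT-1080-NT cells plated 2 hours before compound delivery. ATP-based CellTiter-Glo luminescence measured viability, normalized to DMSO and no-cell controls.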
HepG2 viability: kills HepG2 cells in TGF-b inhibitor counter-screen; Potency, µM (titrated, usually from 46.1 µM), usual class: cytotoxic; 410,000 compounds, 0.76% hits; HepG2 CAGA-GFP viability, ATP luminescence, 18 h; AID 588856
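HepG2 CAGA-GFP cells (1000/well, DMEM with 1% FBS) received compound, then TGF-beta at 500 pg/mL final, and were incubated 18 hours at 37 degrees C. Viability was read by CellTiter-Glo luminescence. Media-only wells were set as complete cell-killing and DMSO as no toxicity.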
DT40 TDP1 CPT: growth inhibition of DT40 Tdp1-/-;hTDP1 cells with camptothecin (screen for TDP1 inhibitors); Potency, µM (titrated, usually from 46.2 µM), most hits filed as inhibitors; 420,000 compounds, 12% hits; chicken DT40 Tdp1-/-;hTDP1 cells + 20 nM CPT, ATP luminescence, 48 h; AID 686979; note: nearly all actives have a fitted effect of over 55% in size
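Chicken DT40 Tdp1-/- cells complemented with human TDP1, 400 cells/well, exposed to compounds plus 20 nM camptothecin for at least 48 h at 37 C; viability read as ATP content by CellTiter-Glo luminescence.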
Each line names hits and unclear results; the compound was inactive in the other large screens. Calls come from the whole dose curve; as a rule, active = well fitted curve in the direction sought with a large enough effect; inconclusive = small, poorly fitted or top-dose-only effect, or another doubt; inactive = no such curve, though single readings can be large; an effect the other way counts as inactive or inconclusive.

COc1ccc2c(c1)c1c(c(=O)n(Cc3ccccc3)c(=O)n1CC(=O)Nc1ccc(C)cc1C)n2C	none (no result: HT1080 IDH1KD tx, HT1080NT lethal)
CC1(C)CC(=O)C=C(c2ccc(-c3ccc4[nH]ccc4c3)cc2)C1=O	HT1080 IDH1KD tx inconclusive, TDP1 cell noCPT 26µM, TGFb SMAD3 inh inconclusive, HT1080NT lethal inconclusive, DT40 TDP1 CPT inconclusive
COc1ccc(OC)c(NC(=O)C2(C)CCN2Cc2cccc(OC)c2OC)c1 (configuration not stated)	HT1080 IDH1KD tx inconclusive, TDP1 cell noCPT 15µM, HT1080NT lethal inconclusive, DT40 TDP1 CPT inconclusive
COc1ccc(/C=C/C(=O)NC(=S)NNC(=O)c2ccco2)cc1OC	TDP1 cell noCPT 23.1µM, DT40 TDP1 CPT inconclusive
CSc1ccc2c(c1)N(CCC1CCCCN1C)c1ccccc1S2 (configuration not stated)	HT1080 IDH1KD tx inconclusive, TDP1 cell noCPT 16.4µM, TGFb SMAD3 inh inconclusive, HT1080NT lethal 18.4µM, DT40 TDP1 CPT 14.6µM
Cc1nc(Nc2ccccc2Br)c2nnn(Cc3ccccc3)c2n1	TDP1 cell noCPT inconclusive, DT40 TDP1 CPT inconclusive
O=C(NC1CCCCC1)c1cc2nc3c(c(C(F)(F)F)n2n1)CCCC3	TDP1 cell noCPT 21µM, DT40 TDP1 CPT inconclusive
Cc1cc(-c2csc3nc[nH]c(=S)c23)cc(C)c1C	HT1080 IDH1KD tx 15µM, TDP1 cell noCPT 5.2µM, TGFb SMAD3 inh inconclusive, HT1080NT lethal 16µM, DT40 TDP1 CPT 5.8µM
Cc1ccc(NC(=O)c2ccc(S(=O)(=O)N(C)c3ccccc3)cc2)cc1S(=O)(=O)N1CCOCC1	TDP1 cell noCPT inconclusive, TGFb SMAD3 inh inconclusive, DT40 TDP1 CPT 23µM
CC(=O)Nc1ccc(Nc2nc(C)nc3c2nnn3Cc2ccccc2Cl)cc1	HT1080 IDH1KD tx inconclusive, TDP1 cell noCPT 16µM, HT1080NT lethal inconclusive
CC1(C(=O)Nc2cccc3ccccc23)CCN1C(=O)Cc1ccc(Cl)cc1Cl (configuration not stated)	HT1080 IDH1KD tx inconclusive, TDP1 cell noCPT inconclusive, TGFb SMAD3 inh inconclusive, HT1080NT lethal inconclusive
Cc1nc(-c2ccccc2)sc1CCNS(=O)(=O)c1ccc(Br)cc1	TGFb SMAD3 inh 11µM (no result: HT1080 IDH1KD tx, TDP1 cell noCPT, HT1080NT lethal, DT40 TDP1 CPT)
CN(C)C(CNc1ncnc2sc3c(c12)CCCCC3)c1ccco1 (configuration not stated)	TDP1 cell noCPT 18.4µM, TGFb SMAD3 inh inconclusive, DT40 TDP1 CPT inconclusive
Cc1ccc(S(=O)(=O)N/N=C\c2ccc([N+](=O)[O-])o2)cc1	TDP1 cell noCPT 16.4µM, DT40 TDP1 CPT 14.6µM
C=C(C)Cn1c2ccc(NC(=O)NCCc3ccccc3)cc2c(=O)n1C	none
NS(=O)(=O)c1ccc(CCNC(=O)CSc2nc3ccsc3c(=O)n2CCCCC(=O)O)cc1	none
COc1ccc(C)cc1Nc1n[n+](C)c(-c2c3ccccc3cc3ccccc23)s1	none
COc1cc(-c2cccs2)cc(=O)c2c(C)oc(C)c12	TDP1 cell noCPT 23µM, DT40 TDP1 CPT 13µM
O=C1COc2ccc(C(=O)COC(=O)c3ccc([N+](=O)[O-])cc3Cl)cc2N1	none
CN(CCc1ccccc1)C(c1ccnc2ccccc12)c1nnnn1-c1ccc2c(c1)OCCO2 (configuration not stated)	HT1080 IDH1KD tx inconclusive, TDP1 cell noCPT 16µM, HT1080NT lethal inconclusive, DT40 TDP1 CPT inconclusive (no result: TGFb SMAD3 inh, HepG2 viability)
C/C(=N\NC(=O)c1cc(O)cc(O)c1)c1ccc(NC(=O)Cc2ccccc2)cc1	HT1080 IDH1KD tx inconclusive
Clc1ccc(CON/C=N/c2ncnc3sccc23)cc1	TDP1 cell noCPT 12µM, DT40 TDP1 CPT 12µM
CCCCCCCCCCCCC[N+](C)(C)Cc1ccccc1	TDP1 cell noCPT 0.58µM, DT40 TDP1 CPT 0.65µM (no result: HT1080 IDH1KD tx, TGFb SMAD3 inh, HT1080NT lethal, HepG2 viability)
O=C(C[n+]1ccccc1Cl)c1ccc(I)cc1	TDP1 cell noCPT inconclusive (no result: HT1080 IDH1KD tx, HT1080NT lethal)
CC(C)(O)c1[nH]c2ccc(C(F)(F)F)cc2c1C(C)(C)O	TDP1 cell noCPT inconclusive, TGFb SMAD3 inh inconclusive
